# Most compounds without a hit are left out; they make up all but 1.3% or so of the library.
# AmpC no deterg: blocks E. coli AmpC beta-lactamase in detergent-free assay; 330,000 compounds, 0.52% hits; Potency, µM (highest dose often 57.1 µM), for the others: at the top dose activity change, negative = inhibition, most hits filed as inhibitors; AmpC nitrocefin hydrolysis, absorbance 480 nm, 0.0001% Triton;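 note: plate controls were no compound for no effect and no enzyme for full effect; nearly all actives have a fitted effect of over 20% in size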
# Target sequence (P00811 whole entry, looked up): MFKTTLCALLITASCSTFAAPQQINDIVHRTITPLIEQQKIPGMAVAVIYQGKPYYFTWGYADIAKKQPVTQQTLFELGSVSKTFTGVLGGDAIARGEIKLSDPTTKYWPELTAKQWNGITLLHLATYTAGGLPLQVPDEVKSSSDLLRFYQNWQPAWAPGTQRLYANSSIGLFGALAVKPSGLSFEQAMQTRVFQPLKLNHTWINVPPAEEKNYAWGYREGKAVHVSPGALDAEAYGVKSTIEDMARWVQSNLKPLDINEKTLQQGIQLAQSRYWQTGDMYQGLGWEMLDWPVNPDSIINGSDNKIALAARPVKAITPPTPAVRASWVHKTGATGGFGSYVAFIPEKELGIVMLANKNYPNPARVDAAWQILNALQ
#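 20 mM phosphate pH 7.0 + 0.01% (detergent screen) or 0.0001% Triton X-100; 5.3 nM AmpC reagent; cpd preinc 15 min RT; nitrocefin (800 uM stock) to start; A480 q20 s × 4 min; Activity was normalised to no-enzyme and no-compound control wells.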
# Vaccinia mCherry: inhibitors of vaccinia virus infection (mCherry reporter signal) | Potency, µM (doses to about 36.5 µM), for the others: at the highest dose activity change, negative = inhibition, hits mostly inhibitors | 310,000 compounds, 0.63% hits | Vaccinia virus mCherry reporter infection, fluorescence; calls by dose curve; tested in A549 cells; note: % is set by controls: 0 for no effect and ±100 for the full control effect; nearly all actives have a fitted effect of over 35% in size
# SARS PLpro yeast: inhibitors of SARS-CoV papain-like protease in yeast. S. cerevisiae expressing SARS-CoV PLpro, growth rescue. Potency, µM (highest dose often 32.9 µM), without a hit: at the top dose activity, positive = growth rescue, usual class: activators. 330,000 compounds, 0.19% hits. AID 485353; calls by dose curve; note: 0% is about no effect; nearly all actives have a fitted effect of over 55% in size
# AMA1-RON2 inh: inhibitors of Plasmodium falciparum AMA1-RON2 interaction; AlphaScreen AMA1-biotinylated RON2 peptide binding; 360,000 compounds, 0.2% hits; AID 720542; Potency, µM (titrated, usually from 58.2 µM), for inactives: at the highest dose activity change, negative = inhibition, actives largely listed as inhibitors;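 note: 0% = vehicle wells and -100% = peptide control; nearly all actives have a fitted effect of over 45% in size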
#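 AMA1 (3D7) with his tag at 25 nM final met compounds first, then biotinylated RON2 peptide at 25 nM; detection used donor plus acceptor beads, 10 µg/mL apiece, read by AlphaScreen after 30 min at room temperature.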
# AmpC detergent: AmpC beta-lactamase inhibition with detergent present; P00811; Potency, µM (doses to about 114 µM), without a hit: at the top dose activity change, negative = inhibition, actives largely listed as inhibitors; AID 485294; 370,000 compounds, 0.041% hits; AmpC hydrolysis of nitrocefin, absorbance 480 nm, 0.01% Triton;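 note: 0% = no-compound wells and -100% = no-enzyme wells; nearly all actives have a fitted effect of over 25% in size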
#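 AmpC (5.3 nM in the dispensed reagent) in 20 mM phosphate pH 7.0 with 0.01% (detergent screen) or 0.0001% Triton X-100 was preincubated with compounds for 15 min at room temperature. Nitrocefin was then added from an 800 uM solution, and hydrolysis was followed at 480 nm.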
# VACV Venus inh: vaccinia inhibition (Venus reporter); Vaccinia virus Venus reporter expression, fluorescence; Potency, µM (top dose mostly 36.5 µM), inactives show at the highest dose activity change, negative = inhibition, usual class: inhibitors; 330,000 compounds, 0.46% hits; AID 720580; calls by dose curve; tested in A549 cells; note: % is set by controls: 0 for no effect and ±100 for the full control effect; nearly all actives have a fitted effect of over 30% in size
# * hit, by the source's call; i = inactive; ? = inconclusive; / = no result given; [ ] = remark or other dose. Unless noted, calls come from the whole dose curve; as a rule, active = well fitted curve in the direction sought with a large enough effect; inconclusive = small, poorly fitted or top-dose-only effect, or another doubt; inactive = no such curve, though single readings can be large; an effect the other way counts as inactive or inconclusive. Potency is the fitted concentration of half-maximal effect.
SMILES,AmpC no deterg,Vaccinia mCherry,SARS PLpro yeast,AMA1-RON2 inh,AmpC detergent,VACV Venus inh
Cc1cccc(NC(=O)c2ccc(CNS(=O)(=O)c3ccc4c(c3)C(C)(C)C(=O)N4C)cc2)c1,/,-3%,/,/,-6%,-26%
COC(=O)c1ccccc1-c1cc(C)cc2c1OC(CNC(=O)C1CCCO1)C2 (stereo not given),/,-20%,/,/,/,-18%
CCCNC(=O)Cc1cc(=O)[nH]c(=O)[nH]1,?,i,12%,-5%,3%,-2%
O=[N+]([O-])c1cc(Cl)c2cccnc2c1O,-21%,28µM*,-3%,?,1%,?
NC(=S)N=Nc1c(O)n(Cc2ccccc2)c2ccccc12,-10%,?,5%,45%,0%,0.32µM*
Cc1ccnc2c(N3C(=O)C4C5C=CC(C5)C4(C)C3=O)cccc12 (stereo not given),7.1µM*,-6%,7%,10%,?,-4%
COCc1c(C(=O)N2CCN(C3CCCCC3)CC2)cnn1-c1ncc(C)c(-c2cccs2)n1,/,-2%,/,/,/,-11%
CN(C)c1ccc(CNC(=O)C2(C)Cc3c(-c4ccccc4)ccnc3O2)cc1 (stereo not given),/,-6%,/,28µM*,/,-23%
COc1ccc(O)c(/C=N/NC(=O)CCC(=O)Nc2ccc(C)cc2)c1,-18%,/,-1%,128%,-8%,/
COc1ccccc1OCCn1c(C(C)Oc2ccccc2)nc2ccccc21 (stereo not given),/,-12%,/,/,4%,-18%
Cc1ccc(C(=O)CSc2nc(-c3ccccc3)ccc2C#N)cc1,-31%,-3%,-23%,62%,-12%,-6%
O=C(C[C@H]1C[C@H](C(=O)N2CCOCC2)[C@@]2(CCC3CCCC3)c3[nH]c4cc(-c5ccco5)ccc4c3CCN2C1=O)NCCN1CCOCC1,259%,?,-3%,-27%,/,?
O=C(NC1CCCCCC1)c1cccs1,3%,/,-17%,0%,-2%,/
Cc1cccc(C(=O)N2CCOc3ccc(CN(C)Cc4cc(C5CC5)n[nH]4)cc3C2)n1,/,-6%,/,/,/,-9%
CCN(CC)c1ccc(NC2=C(Cl)C(=O)c3ccccc3C2=O)cc1,-23%,?,-69%,6.3µM*,?,?
NCC12CC3CC(C1)CC(c1ccc(Cl)cc1)(C3)C2,53%,?,-4%,3%,0%,13µM*
CC(C)(C)C(=O)OC1=CN(Cc2ccccc2)S(=O)(=O)c2ccccc21,/,11µM*,/,/,22%,?
CCCn1nc2cc(C(=O)NC3CCc4ccccc43)ccc2c1OCC (stereo not given),0.28µM*,-7%,-7%,-5%,-1%,-12%
Cc1cccc(-n2ccnc2SCC(=O)Nc2nnc(C)s2)c1,-17%,-6%,6%,1%,?,-22%
C=CCC(O)(CC=C)CNC(=O)C1CCC(=O)N(CCCc2ccccc2)C1 (stereo not given),42%,i,9%,8%,-5%,-7%
CNC(=O)CSc1nc2cc(S(=O)(=O)Nc3ccccc3OC)ccc2o1,24%,13µM*,-3%,41%,-1%,?
Oc1ccc(/C=N/N(c2ccccc2)c2ccccc2)c(O)c1O,28µM*,/,1%,/,4%,/
CC(C)c1ccc(NS(=O)(=O)c2ccc(Cl)nc2)cc1,-25%,4µM*,-26%,-1%,-16%,7.9µM*
CC(=O)/C=C/c1ccc2c(c1)S(=O)(=O)N(C1CCCC1)[C@H]2CC(C)=O,/,-6%,/,/,/,-8%
NC(CCc1ccccc1)c1csc(NC(=O)Nc2ccccc2Oc2ccccc2)n1 (stereo not given),/,?,/,65%,/,11µM*
SMILES,AmpC no deterg,Vaccinia mCherry,SARS PLpro yeast,AMA1-RON2 inh,AmpC detergent,VACV Venus inh
CN1c2ccccc2C(C)(C)C12C=Nc1c(ccc3ccccc13)O2 (stereo not given),25µM*,-17%,-9%,-8%,?,2%
NC(=O)c1ccnc2c(O)cccc12,-8%,/,-5%,/,?,/
COc1ccc(F)c(CN2CCOc3ccc(CN4CCC(O)(c5cccnc5)CC4)cc3C2)c1,/,-20%,/,/,/,-8%
CN=C(c1ccc(C)cc1)n1c(=S)nc(-c2ccc(C)cc2)n(C)c1=S,-8%,0%,-2%,-9%,-5%,1%
CC(=O)Nc1ccc(CNc2nc(NC(C)C)nc3cc(-c4ccccc4)sc23)cc1,/,?,/,?,/,11µM*
O=C(C[n+]1ccccc1Br)c1ccc(-c2ccccc2)cc1,/,-15%,/,/,/,-13%
CCCc1cc(C(=O)Nc2ccccc2SC)no1,40µM*,i,-25%,33%,6%,-5%
Cc1ccc(C)c(N2CCN(CCCNC(=O)Cn3cc4c(n3)CCC(C)C4)CC2)c1 (stereo not given),35µM*,-22%,1%,-7%,?,-18%
COc1ccc(C=CC(=O)c2ccc3cc(OC)c(OC)cc3c2)cc1OC,/,?,/,-13%,/,?
Cc1ccc(Cl)cc1NC(=O)c1ccc(Cn2cc(Cl)cn2)cc1,11µM*,-10%,-7%,-15%,-10%,?
C/C(=N\NC(=O)c1cc2ccccc2cc1O)c1ccc(C)o1,7.9µM*,-6%,-2%,52%,1%,-15%
O=C(CCl)Nc1cc(SCC(O)CO)cc([N+](=O)[O-])c1 (stereo not given),14%,2.8µM*,4%,-4%,0%,4µM*
COc1ccc(/C(=N/Nc2ncnc3ccccc23)C(=O)O)cc1,-25%,10µM*,-5%,52%,-10%,-26%
Cc1noc(N)c1C(=O)Nc1ccccc1F,-16%,i[1.46 µM],-18%,-14%,?,7.9µM*
CC(C)c1ccccc1NC(=O)Nc1nc(C(N)Cc2ccc(C(F)(F)F)cc2)cs1 (stereo not given),/,?,/,88%,/,?
COc1cc(OC)c(OC)cc1/C=C1\CC(C)C/C(=C\c2cc(OC)c(OC)cc2OC)C1=O (stereo not given),114%,/,-2%,32µM*,-1%,/
Cc1cc(O)c(C=Nc2ccc(N3CCOCC3)cc2)c(C)c1Cl,-23%,-2%,-1%,-2%,-14%,-5%
Cc1cnc(C)c(-c2cc(F)cc3c2OC(CNC(=O)CN2CCCC2)C3)n1 (stereo not given),/,-1%,/,/,/,-14%
